Compounds with a hit are over-represented: about 3.5% of the library has one in this group of screens.
DNMT1 block: inhibitors of human DNMT1. P26358. DNMT1 molecular beacon, Hinp1I cleavage, fluorescence. inhibition (reported as % activation of signal), % at 10 µM. 360,000 tested, 0.83% active. AID 588458; in the data active = inhibition above about 50%
MBD2 DNA inh: MBD2-methylated oligo binding inhibition | AID 686964 | TR-FRET, MBD2 binding to methylated oligonucleotide | 370,000 tested, 0.31% active | inhibition, % at 4.4 µM; in the data active = inhibition above about 13%
Target sequence (Q9UBB5 whole entry, looked up): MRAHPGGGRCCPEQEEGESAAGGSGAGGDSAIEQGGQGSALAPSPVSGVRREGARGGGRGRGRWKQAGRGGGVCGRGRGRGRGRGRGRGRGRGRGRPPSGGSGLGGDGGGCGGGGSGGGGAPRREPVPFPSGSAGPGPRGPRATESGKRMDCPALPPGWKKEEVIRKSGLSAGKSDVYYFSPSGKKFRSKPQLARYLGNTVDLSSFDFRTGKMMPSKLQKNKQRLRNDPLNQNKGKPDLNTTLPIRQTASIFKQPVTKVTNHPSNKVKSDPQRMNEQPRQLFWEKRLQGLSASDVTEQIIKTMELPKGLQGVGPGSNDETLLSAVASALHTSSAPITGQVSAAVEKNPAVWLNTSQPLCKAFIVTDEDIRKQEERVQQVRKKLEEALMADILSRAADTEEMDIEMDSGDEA
PG9 binder: small molecules binding HIV-1 gp120 antibody PG9 | 360,000 tested, 0.43% active | TR-FRET gp120-PG9 antibody binding | inhibition, % at 6.7 µM; in the data active = inhibition above about 8.5%
LEDGF integ inh: blocks HIV-1 LEDGF/p75-dependent DNA integration; TR-FRET IN-LEDGF/p75 DNA integration, Eu/Cy5; 370,000 tested, 0.64% active; inhibition, % at 3.7 µM;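 active = inhibition above the screen-wide mean plus 3 SD, cut at about 13% in these data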;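 also: signal is the Cy5 over europium emission ratio at 671 and 618 nm; 0% = plate median of compound wells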
rCAG binder: binds r(CAG) RNA repeats. r(CAG) RNA repeat, TO-PRO-1 dye displacement fluorescence. AID 651821. 370,000 tested, 1.3% active. inhibition, % at 3 µM;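 active = inhibition above the plate cutoff, the mean of all test compounds on that plate plus 3 SD, cut at about 35% in these data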;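 also: 0% = DMSO alone and 100% = 100 µM mitoxantrone as full dye displacement; higher means more dye released from RNA so lower well fluorescence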
UHRF1 binding: human UHRF1 methylated DNA binding inhibitors | Q96T88 | inhibition, % at 4.4 µM | 370,000 tested, 0.75% active | UHRF1 binding to methylated oligo, TR-FRET | AID 687016;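 also: UHRF1 SRA domain binding a hemimethylated CpG hairpin DNA probe; 0% = median of test compound wells and 100% = reference inhibitor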
UHRF1 DNA bind: inhibits human UHRF1 binding to methylated oligonucleotide, MBD2 counter-screen; shares compounds with MBD2 DNA inh; TR-FRET; inhibition, % at 4.4 µM; 1,000 tested, 25% active; AID 720530;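 also: UHRF1 SRA domain binding a labeled hemimethylated CpG hairpin DNA; 0% = vehicle only and 100% = reference inhibitor with vehicle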
MBD2 DBD conf: MBD2-DBD methyl-DNA binding inhibition, TR-FRET confirmation. 1,000 tested, 26% active. AID 720531. TR-FRET MBD2-DBD binding to methylated oligonucleotide. inhibition, % at 4.4 µM. shares compounds with MBD2 DNA inh; in the data active = inhibition above about 14%
Numbers without * were called inactive; x = no result given. Rule as the data show it, unless noted: active = inhibition above about 21%; inactive = the rest.

SMILES | DNMT1 block | MBD2 DNA inh | PG9 binder | LEDGF integ inh | rCAG binder | UHRF1 binding | UHRF1 DNA bind | MBD2 DBD conf
C=CCn1nc(C(=O)N2CCOCC2)cc1-c1sc(NC(=O)c2ccccc2)nc1C | 0.7 | 5.5 | 0.7 | 1.1 | 2.6 | 15.8 | x | x
CCCCCCCCN1C(=O)[C@@H](CC(=O)NCc2ccc(OC)c(OC)c2)C[C@@]2(C(=O)OC)C1=C[C@H](COCc1ccccc1)O[C@@H]2C | x | -3.9 | x | 0.7 | 2.2 | 2.5 | x | x
COc1ccccc1CCNC(=O)CSc1nc(=O)[nH]c2c1CCC2 | -0.6 | 23.1* | 0.4 | -2.8 | -2.3 | 0.3 | 3.5 | 3.9
C=CCn1c(CNS(=O)(=O)c2ccc(Cl)cc2)n[nH]c1=S | -0.2 | 1.9 | -0.8 | 2.3 | 1.2 | -1.4 | x | x
COC(CNC(=O)c1cn(C)c2ccc(S(=O)(=O)N(C)C3CCCCC3)cc2c1=O)OC | 0.9 | 25.8* | 0.0 | 3.0 | -3.2 | 0.8 | 1.9 | 1.0
Cc1nn(CCc2n[nH]c(=S)n2-c2ccc(F)cc2)c(C)c1[N+](=O)[O-] | 2.7 | 73.2* | 0.8 | -1.9 | 2.9 | 0.3 | 7.9 | 1.5
CC(C)(C)NC(=O)NC(=O)CSc1nnc(COc2ccccc2Cl)o1 | -3.3 | 20.7* | 3.4 | 2.9 | 0.4 | 30.9* | 10.5 | 3.4
Cn1c(SCc2ccc(Cl)cc2)nnc1-c1ccc2nonc2c1 | 1.9 | 21.1* | 0.2 | -1.7 | -2.7 | 3.7 | 7.3 | 2.7
Cc1ccc(C)c(NC(=O)Cn2nc(C)c3ccccc3c2=O)c1 | -0.3 | 16.6* | -0.3 | 2.3 | -3.5 | 2.4 | 9.1 | 2.7
COCCCn1c(=NC(=O)c2ccccc2)c(C#N)cc2c(=O)n3cccc(C)c3nc21 | 37.6 | 3.8 | -0.9 | 1.9 | -9.4 | 2.8 | x | x
Cc1c(CC(=O)O)c(=O)oc2c(C)c3occ(-c4ccc(Br)cc4)c3cc12 | 3.5 | 29.8* | 0.2 | 2.7 | 6.6 | 0.6 | 0.5 | 2.6
CN1CCCN(C(=O)C2CCCN(C(=O)c3ccc4c(c3)NC(=O)CS4)C2)CC1 (configuration not stated) | x | 25.3* | x | 6.3 | 1.3 | -0.1 | 9.4 | 3.2
O=C(O)c1ccccc1C(=O)Nc1ccc(S(=O)(=O)Nc2nccs2)cc1 | 0.5 | 19.0* | -1.9 | -3.4 | -0.4 | 17.0 | 9.3 | 1.9
COC(=O)CSc1nnc(-c2ccc(NS(=O)(=O)c3c(C(C)C)cc(C(C)C)cc3C(C)C)cc2)o1 | x | -1.3 | x | -1.6 | 21.8 | -2.2 | x | x
O=C(CCNS(=O)(=O)c1ccccc1)N1CCOCC1 | 2.5 | 6.8 | 0.1 | 1.9 | -1.1 | 2.5 | x | x
Cc1ccc(-c2nc(Nc3ccc(O)cc3)c3ccccc3n2)cc1 | -6.0 | -1.2 | -1.2 | 3.4 | 29.5 | 1.3 | x | x
CCCCN(C(=O)c1[nH]c(C)c(C(=O)OCC)c1C)c1c(N)n(CCCC)c(=O)[nH]c1=O | 4.9 | 6.7 | -0.6 | 2.5 | 0.3 | -0.9 | x | x
CCN1CCN(Cc2ccc(NC(=O)c3cccc(-c4ccc5nc(NC(=O)C6CC6)sc5n4)c3)cc2C(F)(F)F)CC1 | x | 2.2 | -1.7 | -1.0 | 21.9 | -1.1 | x | x
CCN1CCN(CC(O)COCC2COc3ccccc3O2)CC1 (configuration not stated) | 0.5 | 15.8* | -0.2 | -1.3 | -2.0 | 15.6 | 6.2 | 0.0
CCN(CC)S(=O)(=O)c1ccc(C(=O)NCc2nnc(SCC(=O)OC)n2C)cc1 | -0.8 | 20.6* | -1.5 | -0.5 | -3.3 | -0.2 | 2.6 | 3.9
O=C(NC1CC1)C1CCN(S(=O)(=O)c2ccc(Cl)c([N+](=O)[O-])c2)CC1 | 5.7 | 34.5* | 0.3 | -5.4 | 10.8 | 4.7 | 7.4 | 2.6
Cc1cccc(/N=C/c2c(O)ccc3oc4c(c23)CCCC4)n1 | -0.7 | x | x | x | x | x | x | x
COc1cc(SC)ccc1C(=O)Nc1ccc2ncccc2c1 | -2.7 | -4.2 | -2.9 | 5.0 | 6.3 | -2.1 | x | x
CC1(C)CC(=O)C(CSC(=O)c2ccccc2)C(=O)C1 | 6.5 | -3.8 | 0.2 | -3.6 | 0.8 | -0.2 | x | x
CCCn1c(O)c(/C=C2\C=NN=C2c2ccccc2)sc1=S | -3.0 | -6.7 | 0.1 | -2.3 | 17.8 | -2.0 | x | x
SMILES | DNMT1 block | MBD2 DNA inh | PG9 binder | LEDGF integ inh | rCAG binder | UHRF1 binding | UHRF1 DNA bind | MBD2 DBD conf
CN(Cc1cn(Cc2ccc(F)cc2)nn1)C1CN(Cc2cn(Cc3ccc(F)cc3)nn2)S(=O)(=O)C1 (configuration not stated) | x | 6.7 | 1.3 | -2.7 | 0.2 | 9.9 | x | x
N=C1/C(=C\c2ccc(SCc3ccccc3)o2)C(=O)N=C2SC=NN12 | 4.5 | -5.8 | -1.4 | 0.4 | 28.8 | -0.5 | x | x
CCOc1cccc(CN2CCCC(CNC(=O)c3cccc(OC)c3OC)C2)c1 (configuration not stated) | -1.0 | 15.8* | 1.5 | 1.7 | -8.0 | 5.2 | 5.8 | 1.5
COc1cc(OC)cc(C(=O)Nc2ccc3c(c2)CCCN3C(=O)c2cccs2)c1 | -5.3 | 24.9* | 0.7 | -0.4 | 2.8 | -3.5 | 2.6 | 2.5
CCOc1ccc(-c2csc3nc[nH]c(=O)c23)cc1 | -0.5 | 2.9 | -1.4 | -1.0 | 0.2 | -2.4 | x | x
O=C1NCCOC(=O)[C@@H](Cc2ccc(F)cc2)C/C=C\C[C@@H]1CC(=O)N(CCO)Cc1ccccc1 | 4.6 | -1.4 | -0.8 | 0.9 | -7.6 | 0.1 | x | x
COc1ccc(C#Cc2ccc3c(c2)O[C@H](CN(C)S(=O)(=O)c2ccccc2F)[C@H](C)CN([C@H](C)CO)S3(=O)=O)cc1 | -21.4 | -0.4 | -0.5 | -2.6 | 14.1 | 1.0 | x | x
C=CC[C@@H](CC(=O)N(CCO)Cc1ccccc1)C(=O)N[C@@H](C)COC(=O)[C@@H](CC=C)CC(=O)OC(C)(C)C | -0.2 | 17.1* | -3.1 | 7.9 | -11.3 | 27.4* | 9.4 | 4.7
Cc1ccc(-n2nc3c(N4CCC(C(=O)NCCc5ccco5)CC4)nnc(C)c3c2C)cc1 | 0.8 | 15.9* | 1.8 | 2.1 | 5.4 | 5.9 | 1.4 | 4.5
O=C1c2ccccc2-c2cccnc21 | 11.4 | 15.8* | -2.1 | 2.5 | 0.3 | -10.7 | 1.8 | -5.5
COc1ccc(S(=O)(=O)N(C)C[C@@H]2Oc3cc(C#CC4CCCCC4)ccc3S(=O)(=O)N([C@@H](C)CO)C[C@@H]2C)cc1 | -10.6 | 17.4* | -3.9 | -6.3 | 17.3 | 26.7* | 12.0 | 7.7
CC(C)Oc1ccc(C(CCNCc2ccc(O)cc2)c2ccccc2)cc1 (configuration not stated) | -1.0 | 65.2* | -0.3 | -3.4 | 12.5 | -2.2 | 3.3 | 5.5
COc1ccccc1CNC(=O)c1cc(-c2ccccc2)n(Cc2cc(C)no2)n1 | 8.5 | 0.7 | -0.4 | 2.1 | -4.4 | 5.3 | x | x
Cc1ccc(NS(=O)(=O)c2cc(Br)cnc2N)c(Cl)c1 | 0.3 | 3.2 | 1.1 | -1.1 | 20.4 | 0.0 | x | x
O=C1CCCN1CC(O)CS(=O)(=O)Cc1ccc(Cl)c(Cl)c1 (configuration not stated) | 1.9 | 15.7* | -0.1 | -1.3 | 3.8 | 4.1 | 6.8 | 3.4
O=C(NCc1ccccc1)c1ccc2nccnc2c1 | -1.8 | -6.4 | 0.5 | 3.3 | -1.2 | 2.0 | x | x
CCCC(=O)Nc1ccc(NC(=O)CCc2ccccc2)cn1 | 2.3 | 68.7* | -0.1 | -3.4 | -1.3 | 4.2 | 7.2 | 5.0
COc1cccc2c1C(=O)c1c(O)c3c(c(O)c1C2=O)CC(O)(C(=O)CO)CC3OC1CC(N(C)C)C(O)C(C)O1 (configuration not stated) | -264.6 | 112.7* | -14.8 | 13.1 | -8.0 | 96.7* | 99.2* | 111.4*

Assay outcomes as filed in PubChem.
